Laboratory results from the supplement of paper PMC10849652.
About 8,800 targets were measured; listed, in parts, are those with a hit and a random draw of the rest. About 0.5% of all pairs of compound and target were hits. A number with no mark means an inactive call.

Experiments:
Experiment in all cases: log2 fold change, soluble protein after heating vs DMSO (PISA); higher = thermal stabilisation; K562 lysate, 10 uM; active = over 0.2 and 3.5 SD of the protein, either way, in both replicates (recomputed)
nilotinib = compound: Cc1cn(-c2cc(NC(=O)c3ccc(C)c(Nc4nccc(-c5cccnc5)n4)c3)cc(C(F)(F)F)c2)cn1 [nilotinib]
Procedure, shortened: (§1)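 Pellets of K562 cells were dounce-homogenised in PBS pH 7.4 with 1 mM MgCl2, and the crude extract was held at 1 mg/mL protein for a 30 min treatment with 10 μM compound. Aliquots were heated for 3 min over 48°C-58°C and pooled before NP-40 was added to 0.5% at 4°C. The supernatant from 21,000xg for 90 min was quantified by TMTpro 16plex LC-MS/MS with channel sums equalised. Values are reported from duplicates as log-two fold change in thermal stability relative to solvent controls.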

[1] = compound: Cc1nc(Nc2n[nH]c3c2CN(C(=O)N[C@H](CN(C)C)c2ccccc2)C3(C)C)c2sccc2n1
Procedure, shortened: as §1

dasatinib = compound: Cc1nc(Nc2ncc(C(=O)Nc3c(C)cccc3Cl)s2)cc(N2CCN(CCO)CC2)n1 [dasatinib]
Procedure, shortened: as §1

[2] = compound: Cc1ncc(-c2ccnc(Nc3ccc(S(C)(=O)=O)cc3)n2)n1C(C)C
Procedure, shortened: as §1

[3] = compound: Cn1cc(-c2ccc3c(c2)CCN3C(=O)Cc2cccc(C(F)(F)F)c2)c2c(N)ncnc21
Procedure, shortened: as §1

quisinostat = compound: Cn1cc(CNCC2CCN(c3ncc(C(=O)NO)cn3)CC2)c2ccccc21 [quisinostat]
Procedure, shortened: as §1

tipifarnib = compound: Cn1cncc1[C@@](N)(c1ccc(Cl)cc1)c1ccc2c(c1)c(-c1cccc(Cl)c1)cc(=O)n2C [tipifarnib]
Procedure, shortened: as §1

[4] = compound: NC(=O)Nc1cc(-c2cccc(F)c2)sc1C(=O)N[C@H]1CCCNC1
Procedure, shortened: as §1

[5] = compound: NC1(c2ccc(-c3nc4ccn5c(=O)[nH]nc5c4cc3-c3ccccc3)cc2)CCC1
Procedure, shortened: as §1

[6] = compound: NC(=O)c1cnc(N[C@@H]2CCCC[C@@H]2N)nc1Nc1cccc(-n2nccn2)c1
Procedure, shortened: as §1

UniProt P23634, sequence (P23634 whole entry, looked up): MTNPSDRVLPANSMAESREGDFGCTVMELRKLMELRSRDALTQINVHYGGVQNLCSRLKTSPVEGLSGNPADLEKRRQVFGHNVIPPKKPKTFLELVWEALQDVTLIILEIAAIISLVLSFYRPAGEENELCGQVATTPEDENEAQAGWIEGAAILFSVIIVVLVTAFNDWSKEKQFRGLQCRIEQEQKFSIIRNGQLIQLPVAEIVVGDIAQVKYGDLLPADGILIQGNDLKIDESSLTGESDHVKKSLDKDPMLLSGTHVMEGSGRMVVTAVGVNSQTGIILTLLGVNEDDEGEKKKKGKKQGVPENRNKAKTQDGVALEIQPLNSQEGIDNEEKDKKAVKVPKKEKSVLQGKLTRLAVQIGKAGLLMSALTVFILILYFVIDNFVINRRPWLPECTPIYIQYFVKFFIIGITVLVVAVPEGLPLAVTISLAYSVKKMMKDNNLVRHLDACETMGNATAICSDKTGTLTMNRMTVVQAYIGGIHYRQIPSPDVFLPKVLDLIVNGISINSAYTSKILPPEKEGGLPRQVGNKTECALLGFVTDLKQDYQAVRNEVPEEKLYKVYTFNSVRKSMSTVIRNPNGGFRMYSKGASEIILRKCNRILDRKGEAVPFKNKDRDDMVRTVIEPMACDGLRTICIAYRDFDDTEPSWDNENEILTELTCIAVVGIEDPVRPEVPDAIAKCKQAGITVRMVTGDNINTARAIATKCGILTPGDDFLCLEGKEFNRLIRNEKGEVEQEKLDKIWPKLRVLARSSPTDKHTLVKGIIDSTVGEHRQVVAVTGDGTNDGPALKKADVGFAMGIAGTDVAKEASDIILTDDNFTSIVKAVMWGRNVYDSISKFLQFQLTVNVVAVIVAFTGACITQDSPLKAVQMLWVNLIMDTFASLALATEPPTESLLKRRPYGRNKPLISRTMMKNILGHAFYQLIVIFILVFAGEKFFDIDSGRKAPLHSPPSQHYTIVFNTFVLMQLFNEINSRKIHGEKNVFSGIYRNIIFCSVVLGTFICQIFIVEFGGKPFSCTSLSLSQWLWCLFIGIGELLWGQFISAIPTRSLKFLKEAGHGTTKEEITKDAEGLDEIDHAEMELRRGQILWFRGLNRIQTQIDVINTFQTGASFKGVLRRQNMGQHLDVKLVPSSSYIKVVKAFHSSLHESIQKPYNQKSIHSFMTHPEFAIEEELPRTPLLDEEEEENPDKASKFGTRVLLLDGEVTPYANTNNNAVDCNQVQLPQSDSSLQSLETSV
UniProt P11274, sequence (P11274 whole entry, looked up): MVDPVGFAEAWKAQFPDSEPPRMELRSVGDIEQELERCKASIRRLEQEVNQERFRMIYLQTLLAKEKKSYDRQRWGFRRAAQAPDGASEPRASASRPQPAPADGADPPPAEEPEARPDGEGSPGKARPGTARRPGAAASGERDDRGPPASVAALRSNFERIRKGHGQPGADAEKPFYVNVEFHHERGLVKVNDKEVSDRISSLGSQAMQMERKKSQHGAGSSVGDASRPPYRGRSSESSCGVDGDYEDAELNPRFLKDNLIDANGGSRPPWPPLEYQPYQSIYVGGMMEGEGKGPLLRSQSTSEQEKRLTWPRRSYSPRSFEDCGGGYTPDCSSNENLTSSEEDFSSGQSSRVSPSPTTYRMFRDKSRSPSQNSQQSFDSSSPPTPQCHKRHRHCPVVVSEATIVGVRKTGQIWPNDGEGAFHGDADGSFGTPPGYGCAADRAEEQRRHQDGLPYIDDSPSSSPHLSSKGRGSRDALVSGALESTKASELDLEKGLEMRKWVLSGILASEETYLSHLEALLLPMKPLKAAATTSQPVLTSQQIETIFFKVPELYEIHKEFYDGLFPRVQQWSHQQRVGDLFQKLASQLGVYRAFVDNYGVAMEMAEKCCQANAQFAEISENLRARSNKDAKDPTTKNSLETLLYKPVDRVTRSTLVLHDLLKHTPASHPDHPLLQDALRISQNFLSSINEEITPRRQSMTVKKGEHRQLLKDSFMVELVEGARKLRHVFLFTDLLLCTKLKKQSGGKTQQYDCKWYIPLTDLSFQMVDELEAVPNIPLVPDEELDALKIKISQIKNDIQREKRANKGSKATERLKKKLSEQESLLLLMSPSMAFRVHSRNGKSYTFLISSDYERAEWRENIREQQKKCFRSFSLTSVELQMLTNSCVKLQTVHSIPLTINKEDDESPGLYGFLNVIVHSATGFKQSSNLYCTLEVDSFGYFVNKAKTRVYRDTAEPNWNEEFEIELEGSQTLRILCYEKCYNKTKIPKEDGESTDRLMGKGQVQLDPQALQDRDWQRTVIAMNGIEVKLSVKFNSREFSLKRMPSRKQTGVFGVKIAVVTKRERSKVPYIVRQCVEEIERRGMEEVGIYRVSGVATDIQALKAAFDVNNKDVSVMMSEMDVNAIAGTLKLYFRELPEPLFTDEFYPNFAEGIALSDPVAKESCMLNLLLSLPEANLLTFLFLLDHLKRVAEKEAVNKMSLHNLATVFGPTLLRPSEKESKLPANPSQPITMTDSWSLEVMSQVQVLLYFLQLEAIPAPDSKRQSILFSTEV
UniProt Q92879, sequence (Q92879 whole entry, looked up): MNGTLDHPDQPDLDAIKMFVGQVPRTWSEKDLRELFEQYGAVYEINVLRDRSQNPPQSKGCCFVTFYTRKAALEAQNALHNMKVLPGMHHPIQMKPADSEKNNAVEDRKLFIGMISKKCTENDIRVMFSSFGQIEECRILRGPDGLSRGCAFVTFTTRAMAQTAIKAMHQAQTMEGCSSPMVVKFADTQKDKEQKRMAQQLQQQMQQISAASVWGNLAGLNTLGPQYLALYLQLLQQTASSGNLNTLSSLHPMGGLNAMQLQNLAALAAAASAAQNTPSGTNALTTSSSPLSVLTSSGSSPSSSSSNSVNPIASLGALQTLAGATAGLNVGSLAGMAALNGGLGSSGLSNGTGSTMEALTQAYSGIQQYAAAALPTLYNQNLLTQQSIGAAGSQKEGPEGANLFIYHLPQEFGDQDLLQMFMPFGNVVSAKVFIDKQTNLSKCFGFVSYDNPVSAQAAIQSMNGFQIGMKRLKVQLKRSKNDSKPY
UniProt Q96RR4, sequence (Q96RR4 whole entry, looked up): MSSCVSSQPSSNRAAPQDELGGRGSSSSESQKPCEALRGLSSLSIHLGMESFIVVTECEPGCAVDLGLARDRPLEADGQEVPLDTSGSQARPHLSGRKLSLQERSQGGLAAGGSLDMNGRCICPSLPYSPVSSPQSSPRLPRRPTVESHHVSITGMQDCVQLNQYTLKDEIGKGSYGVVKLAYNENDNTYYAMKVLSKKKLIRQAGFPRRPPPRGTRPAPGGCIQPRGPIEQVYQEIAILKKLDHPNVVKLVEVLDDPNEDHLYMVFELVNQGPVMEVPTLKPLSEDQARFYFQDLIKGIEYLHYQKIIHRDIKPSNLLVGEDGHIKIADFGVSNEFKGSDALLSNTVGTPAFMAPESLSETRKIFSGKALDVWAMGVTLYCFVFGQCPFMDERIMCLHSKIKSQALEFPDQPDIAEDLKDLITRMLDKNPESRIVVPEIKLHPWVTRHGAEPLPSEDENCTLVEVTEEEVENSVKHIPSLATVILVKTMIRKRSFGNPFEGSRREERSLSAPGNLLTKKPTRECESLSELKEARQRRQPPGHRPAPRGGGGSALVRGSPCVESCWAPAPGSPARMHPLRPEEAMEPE
UniProt Q96SZ6, sequence (Q96SZ6 whole entry, looked up): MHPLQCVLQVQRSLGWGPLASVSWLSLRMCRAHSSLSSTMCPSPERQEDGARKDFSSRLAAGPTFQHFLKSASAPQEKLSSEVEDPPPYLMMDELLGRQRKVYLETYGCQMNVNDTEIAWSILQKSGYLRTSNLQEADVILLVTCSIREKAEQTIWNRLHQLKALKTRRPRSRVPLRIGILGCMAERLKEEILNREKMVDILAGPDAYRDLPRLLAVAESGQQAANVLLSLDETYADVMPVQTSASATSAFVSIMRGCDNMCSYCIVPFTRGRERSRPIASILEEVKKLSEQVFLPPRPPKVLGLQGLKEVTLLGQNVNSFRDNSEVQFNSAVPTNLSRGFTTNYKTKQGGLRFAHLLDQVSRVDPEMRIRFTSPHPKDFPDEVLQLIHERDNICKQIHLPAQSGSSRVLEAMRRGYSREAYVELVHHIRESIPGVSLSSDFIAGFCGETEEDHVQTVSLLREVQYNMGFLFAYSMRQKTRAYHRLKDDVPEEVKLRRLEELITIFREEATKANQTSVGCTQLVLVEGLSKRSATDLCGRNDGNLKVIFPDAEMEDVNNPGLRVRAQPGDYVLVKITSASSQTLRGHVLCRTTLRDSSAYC
UniProt Q9BYV8, sequence (Q9BYV8 whole entry, looked up): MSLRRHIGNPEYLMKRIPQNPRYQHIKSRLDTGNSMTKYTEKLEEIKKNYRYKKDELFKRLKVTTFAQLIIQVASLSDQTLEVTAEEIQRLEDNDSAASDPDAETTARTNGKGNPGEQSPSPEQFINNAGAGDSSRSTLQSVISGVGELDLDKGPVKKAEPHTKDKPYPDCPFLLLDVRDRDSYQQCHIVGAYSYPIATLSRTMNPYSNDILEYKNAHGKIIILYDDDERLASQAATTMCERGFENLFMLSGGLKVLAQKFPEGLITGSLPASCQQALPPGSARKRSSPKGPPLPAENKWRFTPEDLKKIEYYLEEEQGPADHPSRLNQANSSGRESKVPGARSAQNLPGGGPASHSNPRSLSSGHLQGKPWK
UniProt O95429, sequence (O95429 whole entry, looked up): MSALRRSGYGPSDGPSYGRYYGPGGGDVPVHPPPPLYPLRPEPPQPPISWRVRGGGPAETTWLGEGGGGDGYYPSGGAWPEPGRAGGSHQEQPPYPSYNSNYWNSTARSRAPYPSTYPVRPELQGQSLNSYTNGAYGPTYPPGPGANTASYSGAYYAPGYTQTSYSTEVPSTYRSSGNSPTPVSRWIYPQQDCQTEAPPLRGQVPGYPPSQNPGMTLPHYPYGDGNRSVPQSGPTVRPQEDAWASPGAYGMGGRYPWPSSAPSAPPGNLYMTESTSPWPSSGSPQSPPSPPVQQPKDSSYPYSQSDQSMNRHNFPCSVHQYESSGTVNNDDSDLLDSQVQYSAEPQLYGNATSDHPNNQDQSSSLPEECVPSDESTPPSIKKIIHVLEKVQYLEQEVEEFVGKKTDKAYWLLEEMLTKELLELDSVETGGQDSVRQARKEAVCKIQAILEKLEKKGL

Target	log2 fold change (nilotinib)	log2 fold change [1]	log2 fold change (dasatinib)	log2 fold change [2]	log2 fold change [3]	log2 fold change (quisinostat)	log2 fold change (tipifarnib)	log2 fold change [4]	log2 fold change [5]	log2 fold change [6]
CCND3 (UniProt P30281)	-0.061	-0.015	-0.08	0.042	0.137	-0.05	-0.062	-0.003	-0.057	–
CDK5RAP1 (UniProt Q96SZ6)	-0.007	0.002	0.037	0.019	0.011	0.049	-0.002	-0.004	-0.013	–
C18orf25 (UniProt Q96B23)	0.139	-0.014	-0.022	-0.018	0.082	-0.007	0.003	0	-0.008	0.011
ATP2B4 (UniProt P23634)	-0.05	0.098	-0.031	0.003	0.021	0.164	-0.028	-0.019	0.008	0.019
CELF1 isoform 4 (UniProt Q92879)	-0.022	0.042	-0.025	0	0	0.021	-0.013	0.037	0.067	0.033
CHAC2 (UniProt Q8WUX2)	0.004	0.043	-0.022	-0.024	0.036	-0.066	0.041	0.019	-0.027	0.017
ATG13 isoform 2 (UniProt O75143)	-0.034	0.036	0.002	0.028	-0.069	-0.052	-0.018	0.059	-0.014	0
C15orf39 (UniProt Q6ZRI6)	0.074	-0.006	-0.059	0.019	0.034	-0.017	-0.015	0.053	0.184	–
CAMKK1 isoform 2 (UniProt Q8N5S9)	-0.013	0.144	0.05	0.064	0.189	-0.072	-0.064	0.047	0.007	-0.002
BCAR1 isoform 6 (UniProt P56945)	-0.021	-0.015	0.001	-0.068	0.018	0.021	-0.006	0.016	0.008	-0.009
BAG4 (UniProt O95429)	-0.154	-0.039	0.027	0.014	0.015	0.019	-0.011	0.01	0.038	0.018
CEP41 (UniProt Q9BYV8)	0.001	0.034	0.043	-0.008	-0.077	-0.068	-0.027	-0.128	0.076	0.066
CHD9 (UniProt Q3L8U1)	0.209	0.125	-0.124	-0.279	-0.109	-0.029	-0.017	0	0.032	–
BUD13 (UniProt Q9BRD0)	-0.036	0.111	-0.094	0	0.019	-0.044	0.028	-0.014	-0.019	–
CAMK2G isoform 8 (UniProt Q13555)	-0.007	0.518 (active)	-0.034	0.039	-0.062	-0.125	-0.005	0.219	-0.125	0.019
CDK17 isoform 2 (UniProt Q00537)	0.061	0.117	-0.068	0.096	0.011	-0.069	-0.423	-0.057	0.068	–
BSDC1 (UniProt Q9NW68)	0.016	-0.009	0.018	0.027	-0.018	-0.024	-0.093	0.003	0.016	-0.023
BCKDK (UniProt O14874)	0.008	0.001	0.023	-0.061	0.058	0.094	-0.058	-0.092	0.052	-0.029
AVEN (UniProt Q9NQS1)	-0.014	0.068	0.01	0.025	-0.08	-0.042	-0.188	0.038	0.154	–
CCNB1 (UniProt P14635)	-0.04	0.037	-0.016	0.369 (active)	-0.021	0.035	-0.005	0.005	0.006	0.165
BNIP3 (UniProt Q12983)	0.037	-0.077	0.014	-0.002	-0.02	-0.219	0.05	0.061	-0.007	-0.018
ATR (UniProt Q13535)	-0.075	0.002	0.001	0.013	0.001	-0.219	-0.032	0.047	-0.085	0.014
CDK11B (UniProt P21127)	-0.006	-0.015	-0.028	0.087	0.068	-0.023	0.01	0.018	-0.018	0.009
BBS7 (UniProt Q8IWZ6)	-0.039	0.065	-0.061	-0.03	0.489 (active)	0.06	-0.133	-0.044	0.14	–
BMS1 (UniProt Q14692)	0.024	0.024	-0.02	-0.045	-0.01	-0.097	0	0.006	-0.019	0.015
CAMKK2 (UniProt Q96RR4)	-0.038	0.176	0.031	0.028	0.023	-0.01	-0.037	0.1	0	-0.046
ATP9B (UniProt O43861)	0.05	0.164	-0.04	-0.069	-0.049	0.009	-0.08	-0.021	0.064	0.107
BCR (UniProt P11274)	0.108	0.021	0.043	-0.017	-0.018	-0.044	-0.015	–	0.016	0.028
